DRD3 antagonist: qHTS of D3 Dopamine Receptor Antagonist: qHTS | D(3) dopamine receptor (Homo sapiens), P35462 | D3R cells, DiscoveRx beta-arrestin luminescence, antagonist mode; active compounds read low | max response, negative = inhibition, % | actives 2.5% (n = 360,000) | AID 652054, 2013; in the data active = max response below about -50%; inconclusive = no clear call, values can overlap the other calls; note: % is set by controls: 0 for no effect and ±100 for the full control effect
Target sequence (P35462 whole entry, looked up): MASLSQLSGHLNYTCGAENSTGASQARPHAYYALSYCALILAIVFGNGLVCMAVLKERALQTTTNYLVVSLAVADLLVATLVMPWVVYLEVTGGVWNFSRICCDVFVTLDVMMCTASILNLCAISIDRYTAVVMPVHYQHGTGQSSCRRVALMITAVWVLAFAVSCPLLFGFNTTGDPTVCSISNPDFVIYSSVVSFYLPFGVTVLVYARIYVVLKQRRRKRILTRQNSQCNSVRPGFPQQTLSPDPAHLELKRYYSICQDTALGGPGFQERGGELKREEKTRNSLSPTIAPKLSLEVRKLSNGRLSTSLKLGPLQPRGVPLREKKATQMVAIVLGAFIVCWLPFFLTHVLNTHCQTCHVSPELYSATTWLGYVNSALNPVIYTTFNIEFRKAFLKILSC
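Cells plated overnight at 1500 cells/well, then exposed to library compounds with dopamine controls for 90 minutes at 37 degrees C. DiscoveRx reagent added for 30–60 minutes at room temperature; luminescence read, quantitative HTS format.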
PI5P4K alpha inh: qHTS for Inhibitors of phosphatidylinositol 5-phosphate 4-kinase (PI5P4K) | Phosphatidylinositol 5-phosphate 4-kinase type-2 alpha (Homo sapiens), P48426 | PI5P4Kalpha enzyme, ADP-Glo luminescence, 60 min; active compounds read low | max response, % | actives 1.2% (n = 330,000); active = max response of -50% or lower; inconclusive = between -30% and -50%; inactive = -30% or higher; note: value at the top dose of about 77 µM; % is set by controls: 0 for no effect and ±100 for the full control effect
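ADP-Glo luminescence end-point after a 60 min room-temperature kinase reaction. PI5P4Kalpha and substrate in HEPES pH 7.4 buffer with EGTA, 0.1% CHAPS and 5% DMSO; ATP at 5 microM final.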
LDHA block: qHTS assay for inhibitors of human lactate dehydrogenase; L-lactate dehydrogenase A chain (Homo sapiens), P00338; actives 0.15% (n = 480,000); AID 1347041, 2019; purified LDHA, NADH/diaphorase-resazurin fluorescence; active compounds read low; activity change, % (values are at about 110 or 230 µM); in the data active = activity change below about -30%; inconclusive = mostly about -25% to -30%;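 note: plate controls were DMSO wells for no effect and wells without enzyme for full effect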
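Human LDH5 at 2 nM final in Tris HCl pH 7.4 with 0.06 mM NADH and 0.2 mM pyruvate, reacted 5 minutes at room temperature. Remaining NADH coupled via diaphorase/resazurin; resorufin fluorescence read at 0 and 20 minutes, normalized to enzyme-free and DMSO wells.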
PI4K2A block: qHTS for small molecular inhibitors of PI4K2A; Phosphatidylinositol 4-kinase type 2-alpha (Homo sapiens), Q9BTU6; actives 0.13% (n = 420,000); AID 1346378, 2018; purified PI4K2A, ADP-Glo luminescence, 1 h; active compounds read low; activity change, negative = inhibition, % at 76.9 µM; in the data active = activity change below about -50%; inconclusive = mostly about -30% to -49%;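 note: -100% = wells without enzyme as full effect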
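In this quantitative HTS, ADP production by PI4K2A was quantified luminescently after 1 h at ambient temperature; 100 microM adenosine served as plate-quality control.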
D3 ag: qHTS of D3 Dopamine Receptor Agonist: qHTS; D3R DiscoveRx beta-arrestin cells, luminescence, 90 min; D(3) dopamine receptor (Homo sapiens), P35462; max activation, %; actives 0.58% (n = 410,000); in the data active = max activation above about 30%; note: 0% is about no effect
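Cells at 1500/well, incubated overnight, then treated with pinned compounds (dopamine as control) for 90 min at 37 degrees C. DiscoveRx reagent added for 30 - 60 minutes at room temperature; luminescence read.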
Numbers without * were called inactive; ? = inconclusive; . = no result given; ! = a repeat was not active. This is a sample that favours compounds with a hit; in the whole collection about 3.3% have one here.

SMILES	DRD3 antagonist	PI5P4K alpha inh	LDHA block	PI4K2A block	D3 ag
O=C(c1cncn1-c1ccc(F)cc1)N1CCCN(S(=O)(=O)c2ccc(F)cc2)CC1	.	.	-3	.	.
Cc1nnsc1S(=O)c1ccc(Cl)c(Cl)c1 (stereo not given)	?	-7	0	2	-18
CC(C)NC(=O)CN1CCCC1c1ccsc1 (stereo not given)	.	.	6	.	.
Cc1ccccc1C1C2=C(CC(C)(C)CC2=O)Nc2nc(N)[nH]c(=O)c21 (stereo not given)	.	.	-2	.	.
CSc1ccc(CN2CCC(C)(Oc3ccccc3C)C2)cc1 (stereo not given)	?	9	0	-2	-10
CN1CCN(C2=C(Cl)C(=O)N(CCc3ccccc3)C2=O)CC1	-71*	-2	-3	1	-6
O=c1[nH]c(/C=C/c2cccnc2)c([N+](=O)[O-])c(=O)[nH]1	2	-65*	-2	?	-6
O=C(CNS(=O)(=O)c1ccccc1)NCc1ccccn1	-51*	.	-4	7	2
CCOc1ccc2nc(SCC(=O)N3CCN(S(=O)(=O)c4ccccc4)CC3)[nH]c2c1	.	.	5	.	.
N#Cc1cc(NC(=O)C2CC2)ccc1OCC(F)(F)F	.	.	0	.	.
O=C(Nc1nc2ccc(F)cc2s1)c1ccc([N+](=O)[O-])o1	-57*	0	-13	-5	-9
CCOC(=O)C1=C(C)N(CC)C(=O)NC1c1ccc(OC(F)F)cc1 (stereo not given)	.	.	6	.	.
O=C(CSc1nc2ccccc2s1)Nc1cccc(C(F)(F)F)c1	.	.	-30*	.	.
COc1ccc(S(=O)(=O)/N=C2\C=C(Nc3ccc(O)cc3)C(=O)c3ccccc32)cc1	-80*	-16	39	?	-34
Oc1cc(CNCc2ccccc2)c(O)cc1CNCc1ccccc1	-11	-56*	30	-26	0
c1ccc2c(c1)CCN(c1ncnc3c1[nH]c1ccccc13)C2	-53*	-3	-15	3	2
Cc1nc(SCC(=O)Nc2ccc(S(=O)(=O)N3CCCCC3)cc2)n(C2CCCC2)c1C	.	.	5	.	.
Cc1ccc(/C=C/C(=O)Nc2nnc(SCc3ccc(C#N)cc3)s2)o1	-14	-72*	2	?	-2
O=C(CCN1CCN(c2ccccc2)CC1)Nc1ccc(Cl)cc1	-62*	8	-2	2	21
COc1ccc2oc(-c3ccc(NC(=O)C(C)C)cc3)nc2c1	.	.	0	.	.
Cc1ccnc(SC(C(=O)O)c2ccccc2)n1 (stereo not given)	.	.	-1	.	.
O=C(O)c1ccc(Oc2nc3ccccc3s2)cc1	-13	0	?	-61*	-2
CCOC(=O)CSc1nc2c(sc(=S)n2-c2ccc(CC)cc2)c(=O)[nH]1	100	-13	-2	-1	3
Cc1ccccc1-c1nnc(SCC(=O)Nc2ccccc2)o1	.	.	6	.	.
CC(C)CC1NC(=O)c2cc3ccccc3cc2-n2c1nc1ccc(F)cc1c2=O (stereo not given)	-58*	-9	3	-3	-7
SMILES	DRD3 antagonist	PI5P4K alpha inh	LDHA block	PI4K2A block	D3 ag
c1ccc(COc2ccc(CN3CCN(c4ccccn4)CC3)cc2)cc1	-16	15	-6	-8	51*
O=C(CCOc1ccccc1)N1CCN(c2ccc(O)cc2)CC1	2	6	26	-20	11
O=[N+]([O-])c1ccc(N2CCN(CCO)CC2)cc1NCc1ccco1	-63*	4	-5	3	-14
CNc1ccc(Oc2ccccc2)cc1	.	.	15	.	.
Cc1ccccc1C(=O)CC(=O)c1ccccc1C	.	.	0	.	.
CC(C)(C)OC(=O)NCc1ccc(CNC(=O)c2nc[nH]c2C(=O)N2CCN(C(=O)OC(C)(C)C)CC2)cc1	46	-4	-1	-2	43*
CC(C)n1c(CN(C)Cc2ccccc2)nc2c1c(=O)n(C)c(=O)n2C	80	7	-6	-4	50*
COC(=O)COc1ccc2occ(C(C)=O)c2c1	-105*	.	4	0	-8
COc1cccc(/C=N/Nc2cc(-n3nc(C)cc3-c3ccccc3)ncn2)c1O	24	-20	-1	2	38*
CSc1cccc(Sc2cc(C(=O)NC3CCCC3)c3ccccc3n2)c1	.	.	12	.	.
O=C(COC(=O)/C=C/c1ccccc1[N+](=O)[O-])NC12CC3CC(CC(C3)C1)C2	.	.	-10	.	.
O=C(COc1ccccc1Cl)Nc1ccc2[nH]c(=O)[nH]c2c1	-61*	-25	-5	3	3
CCN(CC)C(=O)[C@H]1CC(CC(=O)NC(C)(C)C)C(=O)N2CCc3c([nH]c4ccccc34)[C@]12C (stereo not given in full)	18	-3	-2	4	0
Cc1oc(-c2ccc(Cl)cc2)[n+]([O-])c1C	-67*	-3	-3	14	-2
COc1ccc(NC(=O)c2ccc3c(c2)S(=O)(=O)N=C(C)N3CC(C)C)c(OC)c1	.	.	8	.	.
CCOc1ccc(NC(=O)COc2ccc(N3CC(C(N)=O)CC3=O)cc2)cc1 (stereo not given)	2	-19	0	-1	2
Fc1ccc(CN2CCCN(C(=S)Nc3ccc(F)cc3)CC2)cc1	-59*	-7	-6	0	-14
Cc1nn(CC(=O)Nc2ccncc2)c(C)c1[N+](=O)[O-]	?	-21	2	1	-8
Cc1cccc(C(=O)Oc2ccc(C)c(C)c2)c1	.	.	-6	.	.
CN(CCc1ccccn1)C(=O)Cn1nc(-c2ccccc2)ccc1=O	.	.	.	-1	.
CCC(C(=O)Nc1ccccc1N1CCCC1)c1ccccc1Cl (stereo not given)	.	.	.	1	.
Cc1ccc(-c2cc3nc(-c4ccccc4)cc(N)n3n2)cc1	3	0	-6	-22	2
CN1CCN(C(=O)NC2CCCCC2)CC1	-54*	-1	-21	7	-1
COc1cccc(N2CCN(Cc3ccsc3)CC2)c1	-71*	-5	1	3	-10
Cn1c(SCC(=O)NCC2CCCO2)nc2c([nH]c3ccccc32)c1=O (stereo not given)	-14	.	-9	-2	-10
SMILES	DRD3 antagonist	PI5P4K alpha inh	LDHA block	PI4K2A block	D3 ag
C=CCc1ccc(OCCCNCc2ccccc2)c(OC)c1	-79*	-9	-5	-1	-21
COc1ccccc1NC(=O)CCN1CCN(Cc2ccccc2)CC1	-55*	.	-2	1	-30
O=CNc1cc(-c2ccc(C(=O)NC3CC3)cc2)cn2c(-c3ccccc3)cnc12	?	-24	0	2	-19
Nc1ccc2cc3[nH]c4cc(N)ccc4c3nc2c1	-25	-59*	16	-15	-11
Cc1cc(OCCN2CC(C)OC(C)C2)ccc1[N+](=O)[O-] (stereo not given)	-24	.	-16	10	-6
Nc1nc(CN2CCN(c3ccccc3)CC2)nc(N2CCCc3ccccc32)n1	?	.	0	3	6
CC(=O)c1cccc(-c2cnc3c(NC=O)cc(-c4ccc(F)cc4)cn23)c1	2	-21	2	-1	-4
CNC(=O)c1nnsc1S(=O)(=O)c1ccc(Cl)cc1	-110*	-2	-7	-3	-19

Assay outcomes deposited in PubChem BioAssay by National Center for Advancing Translational Sciences (NCATS).
